Laboratory results: PubChem BioAssay (NCI)
This is part of a sample that, as a whole, favours compounds with a hit. Of some 83,000 tested, about 20% had one in any assay.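 Negative percent growth values reflect cell death: -40 means 40% of the cells present at the start died, and -100 means all died.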 Active and inactive are the calls of the source. The calls were made as follows: active = growth percent below 10; inactive = the rest.

What follows are compounds tested on MDA-MB-468 breast (assay: NCI-60 one-dose screen, 48 h (100 = growth as untreated, 0 = no growth, -100 = all killed)). Details: 10 µM unless noted.
For `COc1ccc(CNc2ccc3nc(CCC4CCCCC4)[nH]c3c2)cc1`, the growth was 39.1% (inactive). In the case of `O=[N+]([O-])c1ccccc1S(=O)c1ccccc1[N+](=O)[O-]`, the growth is reported as 40.1% (inactive). With `Nc1nc2ccc(-c3nc4ccc5[nH]ncc5c4c4c3CCCC4)cc2s1` the growth was 112% (inactive). In the case of `Cn1c2ccccc2c2nnc(N/N=C/c3ccccn3)nc21`, the growth is reported as -25.1% (active). With `COc1ccc(-c2cc(/C=C3\C(=O)Nc4ccc(OC)cc43)[nH]n2)cc1` the growth was 19% (inactive). In the case of `Nc1c(C(=O)Nc2ccccc2)sc2nc3c(cc12)CCCCC3`, the growth is reported as -9.1% (active). `COc1ccc(Cn2c(Br)c3c(c2Br)-c2nc(NC(=O)c4ccc(OC)cc4)sc2CC3)cc1` was tested, and the growth was 83.5% (inactive). `CC(=O)N[C@H](C(=O)N[C@@H](CCCNC(=N)N)C(=O)N[C@@H](CCCCN)C(=O)N[C@@H](CCCNC(=N)N)C(=O)N[C@]1(C)CCCCCC/C=C\CCC[C@@](C)(C(=O)N[C@@H](CCCNC(=N)N)C(=O)N[C@@H](CCC(=O)O)C(=O)N[C@@H](CC(C)C)C(=O)N[C@H](C(=O)N[C@@H](CCC(=O)O)C(N)=O)C(C)C)NC(=O)[C@H](CCC(N)=O)NC(=O)[C@H](CC(C)C)NC(=O)[C@H](CC(C)C)NC(=O)[C@H](CCCNC(=N)N)NC(=O)[C@H](CCCNC(=N)N)NC(=O)[C@H](CC(C)C)NC1=O)C(C)C` was tested, and the growth was 20.5% (inactive). For `Cc1cc(=O)n2n1-c1ccc(Cl)cc1NC(=O)C2`, the growth was 101% (inactive). For `Cc1ccccc1N1C(c2ccccc2)=NNC12C=CC(=O)C=C2Cl` (stereo not given), the growth was 109% (inactive). `CCCC/C(CC)=N\NS(=O)(=O)c1ccc([N+](=O)[O-])cc1` was tested, and the growth was 109% (inactive). For `O=C(Nc1cccc(-n2ccc3c(NC(=O)c4ccccc4)nccc32)c1)Nc1ccc(Cl)c(C(F)(F)F)c1`, the growth was -3.83% (active). With `CCN(CC)CCOc1ccc(-c2c(-c3ccccc3)c(=O)oc3ccccc23)cc1` the growth was 72.9% (inactive). For `c1ccc(C(NC2CC3CCC2C3)c2ccccc2)cc1` (stereo not given), the growth was 96.8% (inactive). `Cn1cc(-c2noc(-c3cn(C)c4ncccc34)n2)c2cc(Cl)ccc21` was tested, and the growth was 91.3% (inactive). For `CC[C@@H](C(=O)[C@@H](C)[C@@H](O)[C@H](C)[C@@H]1O[C@@H]([C@@H](CC)C(=O)O)CC[C@@H]1C)[C@H]1OC2(C=C[C@@H](O)[C@]3(CC[C@@](C)([C@H]4CC[C@](O)(CC)[C@H](C)O4)O3)O2)[C@H](C)C[C@@H]1C` (stereo not given in full), the growth was -9.66% (active). In the case of `C#CCCCCCCC[C@@H]1OC(=O)[C@H]([C@@H](C)CC)NC(=O)[C@@H]([C@@H](C)CC)NC(=O)CC(=O)[C@@H]1C`, the growth is reported as 101% (inactive). In the case of `N#Cc1c(-c2cccc(Cl)c2)cc(-c2cccc(F)c2)[nH]c1=O`, the growth is reported as 87.1% (inactive). For `Cc1cc(NCCCNc2ccnc3cc(Cl)ccc23)nc(N2CCN(C)CC2)n1`, the growth was 65.4% (inactive). For `COc1ccc(-c2nc3sc4c(c3c(=O)[nH]2)CCCC4)c2ccccc12`, the growth was 25% (inactive). In the case of `COC(=O)C(CSC(c1ccccc1)(c1ccccc1)c1ccccc1)NC(=O)C(CC(N)=O)NC(=O)OCc1ccccc1` (stereo not given), the growth is reported as -17.7% (active). With `O=c1c2c(=NCCN3CCCC3)cc3c(=O)n(CCCN4CCOCC4)c(=O)c4ccc(c(O)n1CCCN1CCOCC1)c2c4-3` the growth was -49.4% (active). With `O=c1c(-c2nc3ccccc3[nH]2)cc2ccccc2n1Cc1cn(Cc2ccccc2Cl)nn1` the growth was 14.1% (inactive). For `O=S(=O)(c1ccc(OCCO)cc1)c1ccc(OCCO)cc1`, the growth was 101% (inactive). With `CCNCCNc1cc(-c2ccc(C(F)(F)F)cc2)c(C#N)c2nc3cc(Cl)c(Cl)cc3n12` the growth was -82% (active). For `O=C(c1ccccc1)C(Br)C(Br)c1cccc([N+](=O)[O-])c1` (stereo not given), the growth was -66.4% (active). In the case of `CC(C)(C)CC(C)(C)Nc1c(-c2ccncc2)nc2cnccn12`, the growth is reported as 87.5% (inactive). `O=C(O)c1ccc[n+](CC(=O)N2CCN(c3cc4c(cc3F)c(=O)c(C(=O)O)cn4C3CC3)CC2)c1` was tested, and the growth was 81.4% (inactive). With `Clc1cccc(CNc2c3ccccc3nc3ccccc23)c1` the growth was -18.4% (active). For `CC1(C)CN(c2cnc(C(=O)Nc3cc(F)cc4cccnc34)cn2)CCN1`, the growth was 17.8% (inactive). With `O=C(O)COc1c(Cl)cc([N+](=O)[O-])cc1Cl` the growth was 99.4% (inactive). With `O=C1c2ccccc2C(=Cc2ccccc2)c2ccccc21` the growth was -7.09% (active). For `CCCc1cc2cc(-n3nc(CC)c4c3CC(C)(C)CC4=O)cc(NC3CCC(O)CC3)c2c(=O)[nH]1` (stereo not given), the growth was -22.7% (active). In the case of `Cc1cccc(C)c1NCc1nc(-c2ccccc2)n[nH]1`, the growth is reported as 122% (inactive). In the case of `CCN=c1cc2sc3cc(NCC)c(C)cc3nc-2cc1C`, the growth is reported as 30.7% (inactive). For `CC(=O)OC(C)c1cccc(C#N)c1` (stereo not given), the growth was 105% (inactive). With `C/C=C(/C)C(=O)O[C@@H]1CC(C)(C)CC2C34OC(=O)[C@@]21CC[C@@]3(C)[C@]1(C)CCC2C(C)(C)C(=O)CC[C@]2(C)C1C[C@@H]4Cl` (stereo not given in full) the growth was 80.5% (inactive). For `Nc1nc(-c2cccnc2)nc2c1sc(=S)n2-c1ccccc1`, the growth was 103% (inactive). With `CC1(C)CC2(C)CC(=O)C1C(C(=O)O)C2C(=O)O` (stereo not given) the growth was 114% (inactive). `O=C(c1ccncc1)N1N=C(c2ccc(Cl)cc2)CC1c1c[nH]c2ccccc12` (stereo not given) was tested, and the growth was 102% (inactive).
